This is a sample that favours compounds with a hit; in the whole collection about 5.3% have one here.
Mot1-301 SUMO: blocks SUMOylation pathway, rescuing yeast Mot1-301 growth; S. cerevisiae Mot1-301 growth rescue, ATP luminescence, 38.5C; percent above DMSO median, 100 means doubled; growth rescue, % at 18.8 µM; hit rate 1% among 320,000;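 active means every valid replicate shows activation above 250% relative to neutral control wells; inactive means the rest, any valid replicate at or below 250%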
PfM18AAP inh-1: blocks P. falciparum M18 aspartyl aminopeptidase | hit rate 1.2% among 290,000 | recombinant PfM18AAP, H-Glu-NHMec fluorogenic cleavage | AID 1822 | inhibition, % at 7.35 µM;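 active means inhibition above the campaign mean inhibition over all tested compounds plus 3 SD, cut at about 28% in these data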
HIF activator: HIF pathway transcriptional activation; U2OS HRE-luciferase reporter, luminescence; normalized: DMSO 0%, desferrioxamine 100%; hit rate 0.32% among 300,000; activation, % at 7.5 µM (by protocol); AID 1910;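 active means mean activation of at least 10% of the iron chelator positive control signal, with at least half of replicates also reaching 10%; inconclusive means mean and replicate majority disagree about reaching 10%; inactive means mean and most replicates under 10%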
ALR H2O2 inh: inhibitors of human sulfhydryl oxidase ALR | purified ALR, DTT oxidation, H2O2 HRP-luminol luminescence | inhibition, % (no concentration beside the values) | hit rate 3.8% among 290,000 | AID 485317;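 active means mean replicate inhibition above about 79%, with every replicate also reaching it, limit read from the data; inconclusive means only one of the two criteria met; inactive means mean below limit and not every replicate reaching it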
Target sequence (P55789 whole entry, looked up): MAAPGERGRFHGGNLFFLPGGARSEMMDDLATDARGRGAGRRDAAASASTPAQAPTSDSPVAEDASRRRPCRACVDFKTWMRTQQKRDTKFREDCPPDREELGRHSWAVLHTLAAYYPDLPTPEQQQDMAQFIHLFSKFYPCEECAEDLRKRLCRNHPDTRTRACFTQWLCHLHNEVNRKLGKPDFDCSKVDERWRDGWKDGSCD
PfM18AAP inh-2: PfM18AAP inhibition, confirmation; shares compounds with PfM18AAP inh-1; recombinant PfM18AAP, H-Glu-NHMec fluorogenic cleavage; inhibition, % at 7.35 µM; hit rate 28% among 2,400;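 active means mean inhibition over replicate wells above the hit cutoff set for the earlier primary screen, cut at about 29% in these data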
CTSL1 confirm: Cathepsin L (human) inhibition, confirmation; shares compounds with PfM18AAP inh-1; purified cathepsin L1, Z-Leu-Arg-MCA fluorescence; inhibition, % at 5.96 µM; 2,400 tested, under 10 active;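 active means average inhibition across replicates above the hit cutoff set in the earlier primary screen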
Target sequence (P07711 whole entry, looked up): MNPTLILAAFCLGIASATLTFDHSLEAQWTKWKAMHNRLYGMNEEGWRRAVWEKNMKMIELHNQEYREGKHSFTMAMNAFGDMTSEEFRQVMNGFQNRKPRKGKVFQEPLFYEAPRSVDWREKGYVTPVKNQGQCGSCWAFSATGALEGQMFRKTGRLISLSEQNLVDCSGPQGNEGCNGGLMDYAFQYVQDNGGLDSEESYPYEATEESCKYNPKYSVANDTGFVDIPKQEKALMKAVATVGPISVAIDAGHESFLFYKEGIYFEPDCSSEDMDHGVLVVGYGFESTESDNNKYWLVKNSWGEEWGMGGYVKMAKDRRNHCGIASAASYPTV
Large screens that a line does not name were inactive (follow-up assays come after a bar, where shown); ! = not confirmed by another sample.

COc1ccccc1NS(=O)(=O)c1cc(NC(=O)Cc2n[nH]c(=O)c3ccccc23)ccc1Cl	none (no result: PfM18AAP inh-1, HIF activator)
Nc1cc(-c2ccccc2)ccc1O	PfM18AAP inh-1 35.1!, ALR H2O2 inh 98.8 | PfM18AAP inh-2 inactive | CTSL1 confirm inactive
CC(=O)Oc1ccc2c(C)cc(=O)oc2c1	none
COc1ccccc1N1C(=O)C=C(Sc2nc(C)cc(C)n2)C1=O	PfM18AAP inh-1 35 | PfM18AAP inh-2 inactive | CTSL1 confirm inactive
O=C(Cc1ccccc1)NCC(=O)OCC(=O)c1ccc([N+](=O)[O-])cc1	PfM18AAP inh-1 39 (no result: ALR H2O2 inh) | PfM18AAP inh-2 inactive | CTSL1 confirm inactive
COc1cc(CNc2ccc(CNc3ncn[nH]3)cc2)ccc1OCC(=O)NC(C)(C)C	PfM18AAP inh-1 47 | PfM18AAP inh-2 inactive | CTSL1 confirm inactive
C=CCn1c(-c2cc3cccc(OC)c3o2)n[nH]c1=S	PfM18AAP inh-1 33 | PfM18AAP inh-2 inactive | CTSL1 confirm inactive
CN(C)CCNC(=O)CNC(=S)N(Cc1ccccc1)Cc1cccnc1	none
O=C(O)CCC(=O)Nc1ccc(Cc2ccc(NC(=O)CCC(=O)O)c(O)c2)cc1O	PfM18AAP inh-1 58 | PfM18AAP inh-2 inactive | CTSL1 confirm inactive
CC1CCCN(C(=O)c2nn(C)c3c2CSc2ccccc2-3)C1 (stereo not given)	PfM18AAP inh-1 42 | PfM18AAP inh-2 inactive | CTSL1 confirm inactive
CC(=O)Nc1ccccc1NC(=O)C/C(C)=N/NC(=O)c1ccccn1	PfM18AAP inh-1 41 | PfM18AAP inh-2 inactive | CTSL1 confirm inactive
COc1ccccc1N1CCN(Cc2cc3c(cc2[N+](=O)[O-])OCO3)CC1	PfM18AAP inh-1 32 (no result: ALR H2O2 inh) | PfM18AAP inh-2 inactive | CTSL1 confirm inactive
O=C(Nn1cnnc1)c1ccc(Cl)c(Cl)c1	PfM18AAP inh-1 52 | PfM18AAP inh-2 50 | CTSL1 confirm inactive
O=C(NCCCN1CCCC(O)C1)c1cc(COc2ccc(F)cc2F)on1 (stereo not given)	none
O=C(C1=C(O)C(=O)N(CCN2CCOCC2)C1c1ccc([N+](=O)[O-])cc1)c1cc2ccccc2o1 (stereo not given)	PfM18AAP inh-1 34 | PfM18AAP inh-2 inactive | CTSL1 confirm inactive
Cc1ccc(N2C(=O)c3ccccc3C2C(=O)c2ccc(C)c(C)c2O)cc1 (stereo not given)	PfM18AAP inh-1 42 | PfM18AAP inh-2 inactive | CTSL1 confirm inactive
CC(NC(=O)CN1CCN(c2cccc(Cl)c2)CC1)c1ccccc1 (stereo not given)	none
O=C(c1ccc(Cl)cc1)c1c[nH]c(C(=O)NNc2ccccc2)c1	Mot1-301 SUMO 337, PfM18AAP inh-1 33 | PfM18AAP inh-2 inactive | CTSL1 confirm inactive
Cn1nc(C(=O)NNC(=O)COc2ccccc2)c2ccccc2c1=O	PfM18AAP inh-1 44 | PfM18AAP inh-2 32 | CTSL1 confirm inactive
Cc1nc(N2CCC(C)CC2)c2c(C)c(C(=O)Nc3ccc(C)c(F)c3)sc2n1	none
O=C(CCc1ccc(O)c(O)c1)N/N=C/c1ccc2c(c1)OCO2	PfM18AAP inh-1 79, ALR H2O2 inh 95 | PfM18AAP inh-2 50 | CTSL1 confirm inactive
COc1cc(-c2c(C#N)c(N)nc3[nH]c(=S)[nH]c(=O)c23)ccc1O	PfM18AAP inh-1 33, ALR H2O2 inh 99 | PfM18AAP inh-2 inactive | CTSL1 confirm inactive
CC(CN1CCCCC1)C(=O)NNC(=O)C12CC3CC(CC(C3)C1)C2 (stereo not given)	none
O=C(CNC(=O)c1cccs1)OCC(=O)c1ccc([N+](=O)[O-])cc1	PfM18AAP inh-1 45, ALR H2O2 inh inconclusive | PfM18AAP inh-2 inactive | CTSL1 confirm inactive
COc1ccc(C2C=C(c3ccc(F)cc3)NC(=S)N2)cc1OC (stereo not given)	none
COc1ccc(/C=C(\NC(=O)c2ccc(C)cc2)C(=O)NCCCN2CCOCC2)cc1OC	none
CC(=O)c1ccc(NC(=O)C(C)Sc2nnc3ccccn23)cc1 (stereo not given)	none (no result: PfM18AAP inh-1, HIF activator)
O=[N+]([O-])/C(C(Cl)=C(Cl)Cl)=C(\Nc1ccc(F)cc1)n1cncn1	PfM18AAP inh-1 80.6, ALR H2O2 inh 96.1 (no result: HIF activator) | PfM18AAP inh-2 79.3 | CTSL1 confirm inactive
C=CCN(c1ccc(C(=O)Nc2ccc(NC(C)=O)cc2)cc1)S(C)(=O)=O	none
O=c1cc2c(n[nH]1)-c1ccccc1CC2	none
CC1Cc2cc(/C(O)=C3/C(=O)C(=O)N(CCN4CCOCC4)C3c3ccc([N+](=O)[O-])cc3)ccc2O1 (stereo not given)	PfM18AAP inh-1 33 | PfM18AAP inh-2 inactive | CTSL1 confirm inactive
Cc1ccc(C(=O)CSc2ccccn2)cc1	PfM18AAP inh-1 43.8 | PfM18AAP inh-2 inactive | CTSL1 confirm inactive
O=c1ccc2cc(O)c(O)cc2o1	PfM18AAP inh-1 42, ALR H2O2 inh 96 | PfM18AAP inh-2 30 | CTSL1 confirm inactive
O=c1ccc2cc3ccoc3cc2o1	none (no result: ALR H2O2 inh)
CCOCCC(=O)Nc1cc(Cl)ccc1OC	none
S=c1[nH]c(-c2ccccc2)cn1-c1ccccc1	PfM18AAP inh-1 46, ALR H2O2 inh 97 | PfM18AAP inh-2 35 | CTSL1 confirm inactive
CN(c1ccc(O)cc1)c1nc(-c2cccs2)cs1	PfM18AAP inh-1 39, ALR H2O2 inh 98 | PfM18AAP inh-2 inactive | CTSL1 confirm inactive
Cc1cc(=O)n2c3ccccc3n(C)c2n1	none
Cc1nc2ccc(S(=O)(=O)N3CCCCC3)cc2s1	none
O=C(NNc1ccc([N+](=O)[O-])cc1)Nc1ccccc1	PfM18AAP inh-1 55.4 (no result: ALR H2O2 inh) | PfM18AAP inh-2 32.4 | CTSL1 confirm inactive
O=C(NNc1ccc([N+](=O)[O-])cc1)c1ccccc1Cl	PfM18AAP inh-1 50.4 | PfM18AAP inh-2 inactive | CTSL1 confirm inactive
O=C1CC(c2ccco2)CC(O)=C1C=Nc1cc(Cl)ccc1O (stereo not given)	PfM18AAP inh-1 33 | PfM18AAP inh-2 inactive | CTSL1 confirm inactive
C=CCn1c(=O)c(C(=O)NC2CC2)c(O)c2cc(OC)c(OC)cc21	none
CCOC(=O)N1CCN(C(=O)c2ccc3c(c2)N(Cc2cccc(Cl)c2)C(=O)c2ccccc2S3=O)CC1 (stereo not given)	none
CCOc1cc(C2C(C(=O)c3ccc(C)cc3)=C(C(=O)OC)Nc3nnnn32)ccc1O (stereo not given)	PfM18AAP inh-1 57 | PfM18AAP inh-2 inactive | CTSL1 confirm inactive
Cc1ccc(CCNc2ccccc2C)cn1	none
Cc1cc(C)c2c(=O)n(CC(=O)N3CCC(Cc4ccccc4)CC3)sc2n1	PfM18AAP inh-1 56 (no result: Mot1-301 SUMO, ALR H2O2 inh) | PfM18AAP inh-2 inactive | CTSL1 confirm inactive
COc1ccc(/C=N/n2cnn(Cc3ccccc3Cl)c2=S)cc1	PfM18AAP inh-1 33.7 | PfM18AAP inh-2 inactive | CTSL1 confirm inactive
CCCN1CCN(C(=O)CS(=O)(=O)Cc2nc(-c3cccc(OC)c3)oc2C)CC1	none
Cc1cc(SCC(=O)c2ccc(O)c(O)c2)nc2ccccc12	PfM18AAP inh-1 46, ALR H2O2 inh 100 | PfM18AAP inh-2 inactive | CTSL1 confirm inactive
CCOc1ccc(NC(=O)Cn2sc3nc(C)cc(C)c3c2=O)cc1	PfM18AAP inh-1 56 | PfM18AAP inh-2 36 | CTSL1 confirm inactive

Bioassay records (PubChem)
